Screening data: PubChem, several laboratories
The list is not random: actives were taken first. Their share in the collection is about 1.5%.
IDE inh – human IDE inhibitors in live cells, primary screen, fluorescence polarization, HEK cells, FAbetaB substrate. Insulin-degrading enzyme (Homo sapiens), P14735. FAbetaB cleavage. inhibition, % at 5.59 µM. 0.41% of 320,000 active. AID 434962, 2010;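 active = percent inhibition above the average of all tested compounds plus 3 SD, set per screening campaign, cut at about 16% in these data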;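 note: IDE supplied by intact live HEK cells; FP after avidin binding of uncleaved biotin substrate so inhibition keeps polarization high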
Target sequence (P14735 whole entry, looked up): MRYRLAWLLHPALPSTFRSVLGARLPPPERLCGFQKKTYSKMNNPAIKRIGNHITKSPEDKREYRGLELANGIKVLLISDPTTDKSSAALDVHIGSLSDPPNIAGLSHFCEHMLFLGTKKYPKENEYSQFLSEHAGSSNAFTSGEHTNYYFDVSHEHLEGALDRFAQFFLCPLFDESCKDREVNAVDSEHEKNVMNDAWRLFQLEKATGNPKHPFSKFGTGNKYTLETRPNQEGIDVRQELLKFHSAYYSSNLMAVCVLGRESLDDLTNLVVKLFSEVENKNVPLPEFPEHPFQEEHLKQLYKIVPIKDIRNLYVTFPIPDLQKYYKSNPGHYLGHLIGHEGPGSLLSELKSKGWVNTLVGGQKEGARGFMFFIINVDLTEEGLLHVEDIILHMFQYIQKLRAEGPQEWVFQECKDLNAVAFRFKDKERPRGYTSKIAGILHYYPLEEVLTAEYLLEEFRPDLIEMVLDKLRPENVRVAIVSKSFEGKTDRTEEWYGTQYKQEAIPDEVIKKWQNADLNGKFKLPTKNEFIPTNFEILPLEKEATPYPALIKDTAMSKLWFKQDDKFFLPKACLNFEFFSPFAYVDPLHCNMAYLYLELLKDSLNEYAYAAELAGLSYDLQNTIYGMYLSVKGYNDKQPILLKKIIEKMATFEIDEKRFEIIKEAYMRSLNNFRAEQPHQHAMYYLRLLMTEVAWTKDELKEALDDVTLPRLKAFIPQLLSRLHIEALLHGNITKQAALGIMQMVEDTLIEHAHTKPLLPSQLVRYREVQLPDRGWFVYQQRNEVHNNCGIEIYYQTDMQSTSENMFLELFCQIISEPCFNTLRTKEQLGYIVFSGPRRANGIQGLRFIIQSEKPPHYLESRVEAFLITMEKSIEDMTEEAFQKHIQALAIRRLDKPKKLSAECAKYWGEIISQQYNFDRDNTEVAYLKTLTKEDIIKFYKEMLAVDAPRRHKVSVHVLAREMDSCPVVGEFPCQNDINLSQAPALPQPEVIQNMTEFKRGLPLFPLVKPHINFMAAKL
RTF Ca sens inh – cardiac RTF calcium sensitivity inhibitors, primary screen, biochemical, IANBD-TnC fluorescence, EC70 calcium; Troponin I, cardiac muscle (Homo sapiens) + Troponin T, cardiac muscle (Homo sapiens) + …; IANBD-labeled cardiac RTF, Ca2+ fluorescence; inhibition, % at 7.15 µM; 0.12% of 340,000 active; AID 493244, 2011;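 active = inhibition above the mean inhibition of all tested compounds plus 3 SD, cut at about 17% in these data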;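 note: assay run at fixed EC70 calcium of 1.6 mM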
TPT1 inhibitor – Candida albicans TPT1 enzyme inhibitors, primary screen, biochemical, fluorescence polarization; recombinant caTPT1, FP RNA substrate dephosphorylation; inhibition, % at 5 µM; 0.81% of 300,000 active;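 active = inhibition above the mean of all tested compounds plus 3 SD, set per screening campaign, cut at about 24% in these data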
RTF Ca sens act – cardiac RTF calcium sensitivity activators, primary screen, biochemical, IANBD-TnC fluorescence, EC20 calcium | Troponin I, cardiac muscle (Homo sapiens) + Troponin T, cardiac muscle (Homo sapiens) + … | IANBD-labeled TnC RTF fluorescence at EC20 calcium; 0% EC20 calcium, 100% full calcium | activation, % at 7.2 µM | 0.24% of 340,000 active;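 active = activation above the mean over all tested compounds plus 3 SD, cut at about 30% in these data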;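 note: rise in fluorescence read as greater calcium sensitivity of cardiac thin filaments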
IDE cell activ – human IDE activators in live cells, primary screen, fluorescence polarization, HEK cells, FAbeta-B substrate | AID 493087, 2011 | FAbeta-B cleavage; 0% vehicle, 100% cell-free pure enzyme wells | Insulin-degrading enzyme (Homo sapiens), P14735 | 0.073% of 340,000 active | activation, % at 5.96 µM;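 active = activation above the mean of all tested compounds plus 3 SD, set per screening campaign, cut at about 17% in these data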
CRFR2-BP ag – agonists of CRF-BP/CRF-R2 complex, primary screen, cell-based, HEK293, calcium dye fluorescence, uHTS | calcium dye fluorescence (FLIPR); percent of saturating CRF peptide response | activation, % at 13.2 µM | 0.46% of 350,000 active | CRF-binding protein / CRF receptor 2 complex (human);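 active = activation of at least 50%, plus an integration ratio under a set limit after plate pattern correction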
Of the large screens only hits and unclear results are named; the others gave an inactive call.

Cc1ccc(-n2cc(S(=O)(=O)c3ccc(C)cc3)[nH]c2=O)cc1	none
COc1ccc(OC)c(-c2c3cc(O)c(=O)cc-3oc3cc(O)c(O)cc23)c1	IDE inh 39, RTF Ca sens act active, CRFR2-BP ag 145
COc1ccc(CNC(=O)C(C)Sc2ccc(C)cc2)cc1 (stereo not given)	none
COc1ccc(CCNC(=O)c2ccc3nc(-c4ccco4)c(-c4ccco4)nc3c2)cc1OC	RTF Ca sens inh 20
O=C(OCCN1C(=O)c2cccc3c(N4CCOCC4)ccc(c23)C1=O)c1ccc(Cl)cc1	CRFR2-BP ag 366
CC(=O)Nc1ccc(CN2CCCC(CO)(Cc3cccc(Cl)c3)C2)cc1 (stereo not given)	CRFR2-BP ag 56
NC(=S)NNC(=O)C12CC3CC(CC(C3)C1)C2	CRFR2-BP ag 125
CN1CCN(Cc2c(O)ccc3cc(-c4ccccn4)c(=O)oc23)CC1	CRFR2-BP ag 63
CN(Cc1nc(-c2ccccn2)no1)S(=O)(=O)c1ccc(Cl)cc1	CRFR2-BP ag 54
CN1/C(=C\C=C(C#N)C#N)C(C)(C)c2ccccc21	CRFR2-BP ag 84
COc1ccc(C(=O)NC(=S)NNC(=O)c2c(-c3ccccc3)noc2C)cc1OC	none (no result: RTF Ca sens inh, RTF Ca sens act, IDE cell activ)
CCC1(c2ccc(F)cc2)NC(=O)N(CC(=O)N2CCc3ccccc32)C1=O (stereo not given)	CRFR2-BP ag 53 (no result: TPT1 inhibitor)
COc1ccc(NC(=O)C(c2cc3c(cc2[N+](=O)[O-])OCO3)N(C)c2ccccc2)cc1 (stereo not given)	CRFR2-BP ag 90
CCc1nc2c(c(=O)c3ccccc3n2C)c(=O)n1C1CCCCCC1	CRFR2-BP ag 226
CN1CCN(/N=C/c2nc(-c3cccc([N+](=O)[O-])c3)n3ccccc23)CC1	CRFR2-BP ag 94
COc1ccc(CCn2c(=N)c(C(=O)NC3CCCC3)cc3c(=O)n4ccccc4nc32)cc1	none
Cc1cccc(/C=N/NC(=O)Cn2nnnc2N)n1	none
CCN1CCCC1CNC(=O)CN(C)S(=O)(=O)c1ccc(Cl)cc1 (stereo not given)	none
Cc1cccc(NC(=O)CN2C(=O)N/C(=C/c3cc(C)n(C(C)C)c3C)C2=O)c1	none
CCOc1ccc(Cc2nnc(SCC(=O)Nc3c(C)cccc3C)[nH]c2=O)cc1	none
COc1ccc(CCn2c(C3CCCCC3)nc3c(c(=O)c4ccccc4n3C)c2=O)cc1	CRFR2-BP ag 62 (no result: RTF Ca sens inh, RTF Ca sens act, IDE cell activ)
Cn1c2ccccc2c(=O)c2c(=O)n(C3CCCCC3)c(-c3cccs3)nc21	CRFR2-BP ag 116
CC12CCCCN1CCCc1c2[nH]c2ccccc12 (stereo not given)	CRFR2-BP ag 50
NC(=O)c1ccccc1NC(=O)CN1CCN(Cc2ccc(Cl)cc2Cl)CC1	none
COc1ccc(CCn2c(-c3ccccc3)nc3c(c(=O)c4ccccc4n3C)c2=O)cc1	none (no result: RTF Ca sens inh, RTF Ca sens act, IDE cell activ, CRFR2-BP ag)
CCN(CC)C(=O)Cn1c(=O)n(C)c2ccccc21	none
CC(C)(C)OC(=O)N(Cc1ccccc1)Cc1ccccc1OCc1cccc(NC(=O)c2ccccc2)c1	none (no result: IDE inh, TPT1 inhibitor)
CC(C)(C)N1CC2([N+](=O)[O-])CN(C(C)(C)C)CC([N+](=O)[O-])(C1)C2	CRFR2-BP ag 167
Cc1cc(=O)[nH]c(NN=Cc2c(Cl)cccc2Cl)n1	none (no result: IDE inh, TPT1 inhibitor)
CCNC(=O)/C(C#N)=C/c1c(N2CCCCCC2)nc2ccccn2c1=O	none
COc1cccc(/C=c2\s/c(=C/C(=O)c3ccc(C)cc3)[nH]c2=O)c1OC	none
O=C(N/N=C1/C(=O)c2cccc3cccc1c23)c1ccc(Cl)cc1	CRFR2-BP ag 52
COc1cc(/C=C/C(=O)Nc2cccc(S(=O)(=O)NC3=NCCCCC3)c2)ccc1OCC#N	none
CN(CC(=O)NC(=O)NC1CCCCC1)Cc1ccccc1	none (no result: TPT1 inhibitor)
